HepG2 viability: qHTS for Inhibitors of TGF-b: Cytotox Counterscreen; HepG2 CAGA-GFP viability, ATP luminescence, 18 h; Potency, µM (highest dose often 46.1 µM), for inactives: at the top dose activity change, negative = cytotoxicity, actives largely listed as cytotoxic; 410,000 tested, 0.76% active; AID 588856, 2011
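CellTiter-Glo luminescence gave cytotoxicity after 18 hours at 37 degrees C. The cells were HepG2 CAGA-GFP in 1% FBS DMEM, stimulated with 500 pg/mL TGF-beta after compound addition. %Activity was normalised to no-cell wells (complete cell-killing) and DMSO (no toxicity), and curves were fitted and classified.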
HT1080 IDH1KD tx: qHTS for induction of synthetic lethality in tumor cells producing 2HG: qHTS for the HT-1080-IDH1KD cell line; HT-1080 IDH1 knockdown viability, ATP luminescence, 48 h; Potency, µM (highest dose often 46.1 µM), for the others: top-dose activity, negative = toxicity, hits mostly cytotoxic; 360,000 tested, 2% active; AID 686971, 2013;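 note: 0% = DMSO wells and -100% = cell-free medium wells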
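% activity derives from luminescence (CellTiter-Glo), normalised to DMSO and no-cell wells. HT-1080-IDH1KD cells, 750/well, had 48 h compound exposure at 37 °C.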
HT1080-NT tox: qHTS for induction of synthetic lethality in tumor cells producing 2HG: qHTS for the HT-1080-NT fibrosarcoma cell line; Potency, µM (highest dose often 46.1 µM), inactives show at the top dose activity, negative = less viability, actives largely listed as cytotoxic; AID 686970, 2013; HT-1080-NT fibrosarcoma viability, CellTiter-Glo ATP luminescence, 48 h; 360,000 tested, 1.6% active;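 note: NT is the 2HG producing partner of a matched IDH1 knockdown line; 0% = DMSO-treated cells and -100% = media-only wells without cells; nearly all actives have a fitted effect of over 55% in size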
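HT-1080-NT fibrosarcoma cells (2HG-overproducing), 750 cells/well in RPMI with 5% FBS, dosed after 2 h and incubated 48 h at 37C. CellTiter-Glo luminescence normalized to DMSO and no-cell wells; concentration-response curves fitted and classed.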
TDP1 cell noCPT: qHTS for Inhibitors of human tyrosyl-DNA phosphodiesterase 1 (TDP1): qHTS in cells in absence of CPT. DT40 Tdp1-/- hTDP1 cells, no CPT, ATP luminescence, 48 h. Potency, µM (doses to about 46.2 µM), for inactives: top-dose activity change, negative = growth inhibition, hits mostly inhibitors. 420,000 tested, 15% active; note: % is set by controls: 0 for no effect and ±100 for the full control effect; nearly all actives have a fitted effect of over 55% in size
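Seeded 400 DT40-hTDP1 cells/well (vehicle DMSO, no 20 nM CPT); pinned compounds; ≥48 hr at 37 °C; CellTiter-Glo luminescence as viability measure.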
DT40 TDP1 CPT: qHTS for Inhibitors of human tyrosyl-DNA phosphodiesterase 1 (TDP1): qHTS in cells in presence of CPT. chicken DT40 Tdp1-/-;hTDP1 cells + 20 nM CPT, ATP luminescence, 48 h. Potency, µM (top dose mostly 46.2 µM), without a hit: at the highest dose activity change, negative = growth inhibition, hits mostly inhibitors. 420,000 tested, 12% active. AID 686979, 2013; note: % is set by controls: 0 for no effect and ±100 for the full control effect; nearly all actives have a fitted effect of over 55% in size
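Chicken DT40 Tdp1-/- cells complemented with human TDP1, 400 cells/well, exposed to compounds plus 20 nM camptothecin for at least 48 h at 37 C; viability read as ATP content by CellTiter-Glo luminescence.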
TGFb SMAD3 inh: qHTS for Inhibitors of TGF-b; AID 588855, 2011; 410,000 tested, 1.2% active; Potency, µM (top dose mostly 46.1 µM), without a hit: at the highest dose activity, negative = inhibition, hits mostly inhibitors; HepG2 CAGA-GFP TGF-b/SMAD3 reporter, GFP fluorescence, 18 h; TGF-beta stimulated, 500 pg/mL final; note: % is set by controls: 0 for no effect and ±100 for the full control effect; nearly all actives have a fitted effect of over 65% in size
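GFP signal (ex488/em500-530) from TGF-beta-stimulated HEPG2 CAGA-GFP cells, 500 pg/mL final, 18 h at 37 degrees C in DMEM plus 1% FBS, normalized to unstimulated and DMSO-stimulated controls.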
* marks the source's active call; other numbers are inactive results; ? = inconclusive; . = no result given; [ ] = another dose, or the depositor's remark. In the library only some 17% were active in any assay of this set; here they are far more common. Calls come from the whole dose curve; as a rule, active = well fitted curve in the direction sought with a large enough effect; inconclusive = small, poorly fitted or top-dose-only effect, or another doubt; inactive = no such curve, though single readings can be large; an effect the other way counts as inactive or inconclusive. Potency is the fitted concentration of half-maximal effect.

SMILES	HepG2 viability	HT1080 IDH1KD tx	HT1080-NT tox	TDP1 cell noCPT	DT40 TDP1 CPT	TGFb SMAD3 inh
C[n+]1c2cc(N)ccc2cc2ccc(N)cc21	-27.9%	2.31µM*	2.31µM*	2.91µM*	3.66µM*	-99.5%
CC(OC(=O)COc1ccc(Nc2ccccc2)cc1)C(=O)N(C)c1ccccc1 (configuration not stated)	3.0%	-0.1%	-1.0%	?	?	-7.0%
CCOc1cc2c(cc1OCC)-n1cccc1C(c1ccc(F)c(OC)c1)NC2 (configuration not stated)	-8.0%	-0.2%	-4.8%	?	?	-1.7%
O=c1c2ccccc2nc(Cc2ccccc2)n1-c1ccc(O)cc1	-11.2%	-10.7%	-27.2%	?	?	13.1%
O=Cc1cn(Cc2c(F)cccc2Cl)nc1-c1ccccc1	1.3%	-12.4%	-17.9%	?	?	5.7%
CCOc1cc2c(cc1OCC)-n1cccc1C(c1ccc(C(C)C)cc1)NC2 (configuration not stated)	-165.1%	20.6µM*	16.4µM*	7.31µM*	8.2µM*	?
C[n+]1c2cc(N)ccc2cc2ccc(N)cc21 (tested in a mixture with another compound)	.	.	.	1.84µM*	2.11µM*	.
COC(=O)C1=C(c2cccc(OCc3ccccc3)c2)C[C@@H]2CC[C@H]1N2C(=O)NCc1cc(C)oc1C(F)(F)F	-4.0%	-0.5%	-1.1%	?	23.1µM*	-2.4%
COC(=O)C1=C(c2ccc(OCc3ccccc3)cc2)C[C@@H]2CC[C@H]1N2C(=O)NCc1ccc(OC)cc1	-21.2%	-29.1%	-11.5%	6.51µM*	7.31µM*	-25.7%
CC(C)(OOC1(c2ccccc2)NC(=O)c2ccccc21)c1ccccc1 (configuration not stated)	.	-12.1%	-25.5%	18.4µM*	?	.
C[C@H]1CCC[C@H](O)CCCCCc2cc(O)cc(O)c2C(=O)O1	-58.2%	?	-18.4%	18.4µM*	14.6µM*	?
O=C1C(Cc2cnc[nH]2)NC(=S)N1c1ccccc1 (configuration not stated)	1.6%	7.8%	6.9%	26.0%	37.8%	0.0%
C=CCn1nc(C(=O)N2CCOCC2)cc1-c1sc(NC(=O)c2ccccc2)nc1C	-23.1%	-3.8%	-5.9%	10.3µM*	14.6µM*	17.8%
Cc1oc(-c2cccc(Cl)c2)nc1CN1CCC(C(=O)NCCCN2CCN(c3cccc(Cl)c3)CC2)CC1	-30.5%	.	.	18.4µM*	14.6µM*	-7.6%
O=C(Nc1ccon1)c1cccn(Cc2cccc([N+](=O)[O-])c2)c1=O	-9.8%	.	.	?	?	9.8%
Cc1ccc(O)c(C)c1	3.0%	2.9%	3.6%	-1.6%	3.2%	5.1%
CCOC(=O)c1cc(-c2ccccc2)n(CCCC(=O)Nc2ccc(C)c(C)c2)c1C	-23.9%	.	.	3.66µM*	16.4µM*	?
CC1=C(C)[N+](=O)C2(O)CCCCC2(C)N1[O-] (configuration not stated)	1.7%	12.8%	9.3%	1.0%	1.1%	?
CC(C)CCON=O	.	.	.	-7.5%	-4.3%	.
CCOc1ccc(S(=O)(=O)Nc2cccc(C(=O)N3CCN(c4ccccn4)CC3)c2)cc1	-0.2%	-17.9%	-5.3%	16.4µM*	13µM*	-12.3%
COC(=O)CC1(CC(=O)OC)C(=O)N(c2ccccc2)C(=O)N(c2ccccc2)C1=O	-0.2%	0.0%	3.3%	-25.7%	12.6%	4.5%
